Vif inh: HIV Vif inhibition; HEK293T cells, Vif self-association by quenched fluorescence, imaging, 24 h; inhibition, % at 7.49 µM; 340,000 tested, 0.35% active; in the data active = inhibition above about 50%, passing the limit was not always enough; inconclusive = no clear call, values can overlap the other calls; inactive = below about 31%
NadD inh: inhibitors of Staphylococcus aureus NadD. AID 602399. inhibition, % at 20 µM. 360,000 tested, 0.78% active. purified NadD enzyme, colorimetric absorbance read-out; in the data active = inhibition above about 26%
esBAF inh: blocks esBAF chromatin remodeling in mouse ES cells | Bmi1-luciferase knock-in reporter, 24 h; 100% = twice the neutral-well signal | 350,000 tested, 2% active | reporter increase, % at 12.5 µM; in the data active = activation above about 40%; inconclusive = no clear call, values can overlap the other calls;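 note: a rise in the Bmi1 reporter signal indicates esBAF inhibition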
SKN-1 block: inhibitors of C. elegans SKN-1; AID 624304; 360,000 tested, 0.49% active; C. elegans VP596 Pgst-4::GFP/RFP ratio, acrylamide-induced, 24 h; inhibition, % at 21.8 µM;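 active = interference check ratio from 0.5 to 1.5 plus GFP to RFP signal ratio inhibition reaching or exceeding a fixed threshold, cut at about 30% in these data, passing the limit was not always enough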
NR3A LBD binder: NR3A (human) ligand-binding domain modulation; NR3A LBD differential scanning fluorimetry, Tm shift; 0% = protein alone, 100% = glycine-bound protein; 340,000 tested, 2.5% active; Tm shift relative to glycine control, % at 25 µM;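 active = melting temperature shift of at least 10% of the positive control shift, at one fixed dose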
SMARCA2 activ: increases SMARCA2 function in MMTV reporter cells. activation, % at 9.1 µM. 370,000 tested, 1% active. AID 652017. MG213 cells, MMTV-luciferase reporter, dexamethasone, overnight; in the data active = activation above about 7.8%
Hits are given with their value. Rows were chosen to be rich in hits. Some 5.2% of all compounds tested hit in one or more screens of this group.

Cc1cc(C(=O)Nc2ccc(S(=O)(=O)Nc3onc(C)c3C)cc2)c(C)o1 was read as Vif inh inactive, NadD inh inactive, esBAF inh inactive, SKN-1 block inactive, NR3A LBD binder inactive and SMARCA2 activ inactive.
Screening O=C(CN1CCOCC1)N[C@H]1CC[C@H](CCNC(=O)C2CCC2)O[C@H]1CO returned esBAF inh inactive.
For CCCNC(=O)N(C)C[C@@H]1Oc2ncc(-c3ccc(OC)cc3)cc2C(=O)N([C@@H](C)CO)C[C@@H]1C the results were esBAF inh inactive.
`COc1cccc(OCCSc2nc(N)cc(N)n2)c1` gave Vif inh inactive, NadD inh inactive, esBAF inh 54.5, SKN-1 block inactive and NR3A LBD binder inactive.
`CC(C)C#Cc1ccc2c(c1)O[C@@H](CN(C)C)[C@H](C)CN([C@@H](C)CO)S2(=O)=O` gave esBAF inh inactive.
`COc1ccc(NC(=O)NNC(=O)c2cc3ccccc3cc2O)cc1` gave Vif inh inactive, NadD inh inactive, esBAF inh inactive, SKN-1 block inactive, NR3A LBD binder inactive and SMARCA2 activ inactive.
Screening COc1cccc(C(=O)CSc2nccn2C)c1 returned Vif inh inactive, NadD inh inactive, esBAF inh 44, SKN-1 block inactive, NR3A LBD binder inactive and SMARCA2 activ inactive.
For O=c1c(-c2ccc3c(c2)OCCO3)coc2cc(OC3OC(CO)C(O)C(O)C3O)ccc12 (stereo not given) the results were Vif inh inactive, NadD inh inactive, esBAF inh inactive, SKN-1 block inactive, NR3A LBD binder inactive and SMARCA2 activ inactive.
`O=C(CCN1CCCCC1)NCC[C@H]1CC[C@H](NC(=O)Nc2ccc(F)cc2)[C@H](CO)O1` gave esBAF inh inactive.
Screening COc1ccc(/C=C2\SC(=S)N(CCC(=O)Nc3ccc(O)cc3)C2=O)cc1 returned Vif inh inactive, NadD inh inactive, esBAF inh inactive, SKN-1 block inactive, NR3A LBD binder 15 and SMARCA2 activ inactive.
For NC(N)=NS(=O)(=O)c1ccc(N/C=C\C(=O)c2ccncc2)cc1 the results were Vif inh inactive, NadD inh inactive, esBAF inh inactive, SKN-1 block inactive, NR3A LBD binder 244 and SMARCA2 activ inactive.
Screening COc1ccccc1CCCNC(=O)C1CCC(=O)N(Cc2ccccc2F)C1 (stereo not given) returned Vif inh inactive, NadD inh inactive, esBAF inh 46, SKN-1 block inactive, NR3A LBD binder inactive and SMARCA2 activ inactive.
`COc1ccc(-c2cn3cccc(C)c3n2)cc1F` gave Vif inh inactive, NadD inh inactive, SKN-1 block inactive, NR3A LBD binder inactive and SMARCA2 activ inactive.
Screening N#Cc1c(C(F)(F)F)cc(-c2ccc(Cl)c(Cl)c2)nc1SCCN1CCOCC1 returned Vif inh inactive, NadD inh inactive, esBAF inh inactive, SKN-1 block inactive and NR3A LBD binder inactive.
Screening CC(=O)N1N=C(c2ccc(Br)cc2)CC1c1ccc(Br)cc1 (stereo not given) returned NadD inh inactive, esBAF inh 61, SKN-1 block inactive and SMARCA2 activ inactive.
Screening C[C@@H]1CN([C@@H](C)CO)C(=O)c2cc(NC(=O)CCCN(C)C)ccc2O[C@@H](C)CCCCO[C@@H]1CN(C)S(=O)(=O)c1ccc(F)cc1 returned esBAF inh inactive.
`Clc1ccc(N2CCN(/N=C/c3ccncc3)CC2)cc1` gave Vif inh inactive, NadD inh inactive, esBAF inh inactive, SKN-1 block 62, NR3A LBD binder inactive and SMARCA2 activ inactive.
`O=C(Cc1ccccc1)Nc1ccc(C(=O)NCC2COc3ccccc3O2)cc1` (stereo not given) gave Vif inh inactive, NadD inh inactive, SKN-1 block inactive, NR3A LBD binder 22 and SMARCA2 activ inactive.
Screening CC(=O)Nc1ccc(S(=O)(=O)Nc2cccc(-c3nc4ccccc4o3)c2)cc1 returned Vif inh inactive, NadD inh inactive, esBAF inh inactive, SKN-1 block inactive, NR3A LBD binder 12 and SMARCA2 activ inactive.
`O=C([C@H]1[C@H](CO)[C@H]2Cn3c(ccc(-c4cccnc4)c3=O)[C@H]2N1CC1CC1)N1CCCCC1` gave esBAF inh inactive.
For COc1ccc(/C=N/Nc2nc(Nc3ccccc3)nc(N3CCCCC3)n2)cc1OC the results were Vif inh inactive, NadD inh inactive, esBAF inh inactive, SKN-1 block 37, NR3A LBD binder inactive and SMARCA2 activ inactive.
COc1ccc(C(=O)O)c(OC)n1 was read as Vif inh inactive, NadD inh inactive, esBAF inh inactive, SKN-1 block inactive, NR3A LBD binder inactive and SMARCA2 activ inactive.
For O=C(/C=C/c1ccco1)Nc1nc(-c2ccccc2)cs1 the results were Vif inh inactive, NadD inh inactive, SKN-1 block 51, NR3A LBD binder inactive and SMARCA2 activ inactive.
For Cc1cc(C(=O)COc2cccc([N+](=O)[O-])c2)c(C)n1C1CC1 the results were Vif inh inactive, NadD inh inactive, esBAF inh 71, SKN-1 block inactive, NR3A LBD binder inactive and SMARCA2 activ inactive.
For CCOC(=O)c1ccc2c(c1)nc(SCC(=O)c1cc3ccccc3o1)n2CC the results were Vif inh inactive, NadD inh inactive, esBAF inh inactive, SKN-1 block 52, NR3A LBD binder inactive and SMARCA2 activ inactive.
Cc1onc(-c2c(F)cccc2Cl)c1C(=O)Nc1nc2ccccc2[nH]1 was read as Vif inh inactive, NadD inh inactive, esBAF inh inactive, SKN-1 block 41.7, NR3A LBD binder inactive and SMARCA2 activ inactive.
Cc1ccc(S(=O)(=O)N[C@@H]2CC[C@@H](CC(=O)N3CCC(Cc4ccccc4)CC3)O[C@H]2CO)cc1 was read as esBAF inh inactive.
`Cc1ccc(C(=O)NC(NC(=S)Nc2ccc(S(N)(=O)=O)cc2)C(Cl)(Cl)Cl)cc1` (stereo not given) gave Vif inh inactive, NadD inh inactive, esBAF inh inactive, SKN-1 block inactive, NR3A LBD binder 19 and SMARCA2 activ inactive.
`O=C(O)CCCn1c(O)c(C=C2N=c3ccccc3=N2)sc1=S` gave Vif inh inactive, NadD inh inactive, SKN-1 block inactive, NR3A LBD binder inactive and SMARCA2 activ inactive.
For CCCNC(=O)C[C@H]1C[C@@H]2c3cc(NC(=O)Nc4ccc(F)cc4)ccc3O[C@@H]2[C@@H](CO)O1 the results were esBAF inh inactive.
Screening CC(=O)OCC(=O)c1c[nH]c2ccccc12 returned Vif inh inactive, NadD inh inactive, esBAF inh inactive, SKN-1 block inactive, NR3A LBD binder inactive and SMARCA2 activ inactive.
`O=C(Nc1ccc(F)c(Cl)c1)c1ccc2c(c1)OCO2` gave Vif inh inactive, NadD inh inactive, esBAF inh 55, SKN-1 block inactive, NR3A LBD binder inactive and SMARCA2 activ inactive.

Assay outcomes as filed in PubChem.
